Hits are enriched below; roughly 3.7% of the tested compounds scored in any of these assays.
HTT-AS act = HTT-AS promoter activation. 48,000 compounds, 0.24% hits. Potency, µM (titrated, usually from 57.5 µM), usual class: activators. HEK293 HTT-AS promoter firefly luciferase reporter, 24 h; response scale: percent change from vehicle, -100% = no light; also: nearly all actives have a fitted effect of over 55% in size
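Firefly luciferase readout (Dual-Glo, 10 min RT) after 24 h, 37 °C compound exposure (final up to 57.5 uM) of HEK293 reporter cells cultured 24 h beforehand; PTC124 at 50 uM final as control inhibitor; activity scaled vehicle 0%, zero RLU -100%.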
GPR32 ag = GPR32 (DRV1) agonism, beta-arrestin recruitment; O75388; CHO-K1 GPR32 beta-arrestin PathHunter luminescence, 90 min; zero percent set by DMSO-only wells; activation, % at 76.9 µM; 48,000 compounds, 2.5% hits; AID 1346428;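 active = activation of at least 60% and not above a set upper limit, about 1 call in 100 departs from these limits; inconclusive = activation of 40% to 60%, or above that upper limit; inactive = activation under 40%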
Target sequence (O75388 whole entry, looked up): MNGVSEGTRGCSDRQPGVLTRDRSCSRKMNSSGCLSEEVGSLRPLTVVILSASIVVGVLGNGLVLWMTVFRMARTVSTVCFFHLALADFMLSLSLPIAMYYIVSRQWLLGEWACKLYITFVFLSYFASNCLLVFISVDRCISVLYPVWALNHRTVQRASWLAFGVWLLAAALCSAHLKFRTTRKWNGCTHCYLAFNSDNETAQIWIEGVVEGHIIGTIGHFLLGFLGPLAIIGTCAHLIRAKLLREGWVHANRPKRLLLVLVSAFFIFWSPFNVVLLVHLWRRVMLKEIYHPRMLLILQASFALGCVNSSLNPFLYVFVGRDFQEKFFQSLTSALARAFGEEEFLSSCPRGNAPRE
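Luminescent readout of beta-Gal complementation quantifies ligand-induced beta-arrestin association with GPR32 in CHO-K1 cells; 90 min compound incubation at 37 °C, detection 1 h at room temperature.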
HTT prom inh = HTT promoter inhibition. HEK293 HTT promoter firefly luciferase reporter, 24 h. Potency, µM (top dose mostly 57.5 µM), most hits filed as inhibitors. 48,000 compounds, 0.93% hits. AID 1508623; also: nearly all actives have a fitted effect of over 50% in size
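Firefly luciferase readout (Dual-Glo, 10 min RT) after 24 h, 37 °C compound exposure (final up to 57.5 uM) of HEK293 reporter cells cultured 24 h beforehand; PTC124 at 50 uM final as control inhibitor; activity scaled vehicle 0%, zero RLU -100%.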
Hits are given with their value; – = inactive; ? = inconclusive; · = no result shown; ! = not confirmed by another sample; [ ] = another dose, or the depositor's remark. Unless noted, calls follow the shape of the dose curve; as a rule, active = well fitted curve in the direction sought with a large enough effect; inconclusive = small, poorly fitted or top-dose-only effect, or another doubt; inactive = no such curve, though single readings can be large; an effect the other way counts as inactive or inconclusive.

SMILES	HTT-AS act	GPR32 ag	HTT prom inh
COc1cc(C(C)=O)ccc1OCCCN1CCC(c2noc3cc(F)ccc23)CC1	–	71	–
CCCN(CCC)C(=O)C(CCC(=O)OCCCN1CCN(CCOC(=O)Cc2c(C)n(C(=O)c3ccc(Cl)cc3)c3ccc(OC)cc23)CC1)NC(=O)c1ccccc1 (stereo unspecified)	–	–	–
COc1ccc(Cl)cc1NC(=O)COC(=O)CC(C)(C)CC1=NS(=O)(=O)c2ccccc2N1	–	–	?
COc1cc(C(=O)NC(c2ccc(Cl)cc2)c2cc(Cl)c3cccnc3c2O)cc(OC)c1OC (stereo unspecified)	–	–	5µM
Cc1ccc(NC(=O)Nc2ccc3nc(N4CCN(C)CC4)cc(C)c3c2)cc1C	–	?	–
CCCCOc1ccc(C(=O)Nc2ccc3c(c2)N(C(C)=O)CCC3)cc1	–	–	4.47µM
O=C(Nc1nc2c(Cl)cccc2s1)c1ccc(S(=O)(=O)N2CCc3ccccc32)cc1	–	–	?
C[C@H](NC(=O)Cc1cc(F)cc(F)c1)C(=O)N[C@H](C(=O)OC(C)(C)C)c1ccccc1	–	·	–
COc1cc(OC)c(NS(=O)(=O)c2ccc3c(c2)NC(=O)CCS3)cc1Cl	–	–	28µM
Cc1ccccc1CCNC(=O)c1cc2ccccn2n1	·	–	·
CCCCN1CC(c2nc3ccccc3n2CCCCOc2cc(C)cc(C)c2)CC1=O (stereo unspecified)	–	–	?
Cc1cccc(NC(=O)CSc2nc3ccc(NC(=O)COc4ccccc4F)cc3s2)c1	–	–	–
O=C(NCCc1ccccc1)C(=O)NCC(c1cccnc1)N1CCN(c2ccccc2)CC1 (stereo unspecified)	–	–	?
CC(=O)c1ccc(NC(=O)CCOc2ccccc2)cc1	?	–	–
Cc1ccc(-c2csc(=Nc3ccccc3)n2CCCO)cc1	–	86	?
Cc1nc(C)c(-c2ccc(SCC(=O)Nc3ccc(F)c(F)c3)nn2)s1	–	–	?
CC(C)(C)c1ccc(C(=O)NCC(c2cccs2)S(=O)(=O)c2ccc(F)cc2)cc1 (stereo unspecified)	–	–	20µM
O=C(NCc1cccc(Cl)c1)C1CCCN(c2nn3cc(-c4ccc(F)cc4)nc3s2)C1 (stereo unspecified)	–	–	2.5µM
CC(C)(C)c1nc2c3cc[nH]c(=O)c3c3cc(F)ccc3c2[nH]1	–	·	–
Cc1ccc([N+](=O)[O-])cc1S(=O)(=O)N(C)N=Cc1cnc2ccc(Br)cn12	–	·	?
COc1ccc2c(c1)c(CC(=O)OC/C=C(\C)CC/C=C(\C)CCC=C(C)C)c(C)n2C(=O)c1ccc(Cl)cc1	–	–	–
O=C(NCCn1cc(SCc2ccc(F)cc2)c2ccccc21)c1cccs1	–	–	28.2µM
COc1cccc(NC(=O)CC2Nc3cc(C)c(C)cc3NC2=O)c1 (stereo unspecified)	–	–	–
CCC(C(=O)NCCc1cc(OC)ccc1OC)n1nc(C)c2c(C)n(-c3ccccc3)nc2c1=O (stereo unspecified)	–	–	?
O=C(c1ccc(F)cc1)N1CCN(CCc2ccncc2)CC1	–	–	–
SMILES	HTT-AS act	GPR32 ag	HTT prom inh
COc1ccccc1N=c1scc(-c2ccc(S(=O)(=O)N3CCCC3)cc2)n1C	–	–	3.2µM
Cc1ccc2oc(-c3cc(NC(=O)CC(C)C)ccc3Cl)nc2c1	·	–	·
Cc1ccc(NC(=O)C2CCN(S(=O)(=O)c3cccc4nonc34)CC2)cc1C	–	100.9	?
COc1cccc(CNC(=O)Cn2c(SCC(=O)Nc3ccc(F)cc3)nc3ccccc32)c1	–	–	?
CCC(C)CCCCC(=O)N[C@@H](CCN)C(=O)NC(C(=O)N[C@H](CCN)C(=O)N[C@@H]1CCNC(=O)C([C@@H](C)O)NC(=O)[C@@H](CCN)NC(=O)[C@@H](CCN)NC(=O)[C@@H](CC(C)C)NC(=O)[C@H](Cc2ccccc2)NC(=O)[C@H](CCN)NC1=O)[C@@H](C)O (stereo partly specified)	–	·	–
CCOc1ccc(NC(=O)N(Cc2ccc(CC)cc2)Cc2cn[nH]c2-c2ccc(OC)cc2)cc1	–	–	?
CC(C)Cn1c(-c2ccc(S(=O)(=O)N3CCCC3)cc2)csc1=Nc1ccccc1	–	–	?
CCN(CC)c1cc(C)c2cc(NC(=O)c3cccc(F)c3)ccc2n1	–	92	–
CCCCOc1ccc(CNC(=O)c2cc3n(n2)CCCN(Cc2ccc(C)cc2)C3=O)cc1	–	–	25µM
O=C(Nc1ccccc1F)c1nc(SCc2ccccc2F)ncc1Cl	–	–	–
CCCSc1nnc2n(-c3ccc(OC)cc3)c(=O)c3c4c(sc3n12)COC(C(C)C)C4 (stereo unspecified)	–	–	–
CCN(CC)c1nc(-c2ccc(C(C)(C)C)cc2)nc2ccccc12	–[11.5 µM]	–	?
Cc1cc(C)c(NC(=O)C2CCN(c3nn4c(=O)cc(C)nc4s3)CC2)c(C)c1	–	–	–
Cc1ccc2oc(-c3cc(NC(=O)Cc4ccccc4)ccc3Cl)nc2c1	·	64	·
Cc1ccccc1C(=O)Nc1cccc(OCc2cc(=O)n3c4c(sc3n2)CCCC4)c1	–	–	–
C[C@@H](NCCCc1cccc(C(F)(F)F)c1)c1cccc2ccccc12	–	–	?
COc1cc(NC(=O)CCc2c(C)nc3cc(-c4ccccc4)nn3c2C)cc(OC)c1OC	–	–	4µM
CN(Cc1ccc(C(C)(C)C)cc1)Cc1cccc2ccccc12	–	68.1	–
NC(=O)c1ncn([C@@H]2O[C@H](CO)[C@@H](O)[C@@H]2O)c1N	–	·	–
CN1C(=O)c2ccccc2C1=O	–	–	–
Cc1c(CN2CCN(C(=O)C(C)C)CC2)sc2c(N3CCOCC3)nc(-c3cnc(N)nc3)nc12	–	·	?
O=C(O)C[C@H](O)C[C@H](O)C=Cc1c(C2CC2)nc2ccccc2c1-c1ccc(F)cc1	–	·	–
CC(C)(C)c1ccc(C(=O)CCCCl)cc1	?	–	–
COC(=O)C1=CO[C@@H](O)[C@@H]2C(CO)=CC[C@@H]12	–	·	–
CC(C)c1ccc(NC(=O)Cn2nnc(C(=O)NCc3ccc4c(c3)OCO4)c2N)cc1	–	–	–
SMILES	HTT-AS act	GPR32 ag	HTT prom inh
O=C(CCCCn1c(=O)[nH]c2ccsc2c1=O)N1CCN(c2cccc(C(F)(F)F)c2)CC1	–	74	?
O=C(NCc1ccc2c(c1)CCN2C(=O)c1ccccc1)Nc1cccc(C(F)(F)F)c1	–	–	22µM
Cc1ccc(NS(=O)(=O)c2ccc3c(c2)NC(=O)CCS3)cc1F	–	–	–
CC(C)(C)c1ccc(C(=O)Nc2ccc3nc(SCC(=O)N4CCCC4)sc3c2)cc1	–	–	14µM
COc1ccc2nc3sc(C(=O)NCCc4ccc(Cl)cc4)cc3cc2c1	–	–	–
Cn1c(-c2ccc(S(=O)(=O)N3CCCC3)cc2)csc1=Nc1ccc(Cl)c(Cl)c1	–	–	5µM
Cc1ccc(NC(=O)Nc2ccc3snnc3c2)cc1C	–	65.6	–
Cc1cc(C)cc(NS(=O)(=O)c2ccc3[nH]cc(C(=O)NC4CCCCC4)c(=O)c3c2)c1	–	109.8	–
